# Screens deposited in PubChem BioAssay by National Center for Advancing Translational Sciences (NCATS).
# FLuc inh: Firefly luciferase inhibition profiling of diverse chemical library using quantitative high-throughput screening. purified P. pyralis luciferase, luminescence, biochemical. Potency, µM (top dose mostly 115 µM), hits mostly inhibitors. actives 2.5% (n = 76,000); also: nearly all actives have a fitted effect of over 65% in size
# Target sequence (P08659 whole entry, looked up): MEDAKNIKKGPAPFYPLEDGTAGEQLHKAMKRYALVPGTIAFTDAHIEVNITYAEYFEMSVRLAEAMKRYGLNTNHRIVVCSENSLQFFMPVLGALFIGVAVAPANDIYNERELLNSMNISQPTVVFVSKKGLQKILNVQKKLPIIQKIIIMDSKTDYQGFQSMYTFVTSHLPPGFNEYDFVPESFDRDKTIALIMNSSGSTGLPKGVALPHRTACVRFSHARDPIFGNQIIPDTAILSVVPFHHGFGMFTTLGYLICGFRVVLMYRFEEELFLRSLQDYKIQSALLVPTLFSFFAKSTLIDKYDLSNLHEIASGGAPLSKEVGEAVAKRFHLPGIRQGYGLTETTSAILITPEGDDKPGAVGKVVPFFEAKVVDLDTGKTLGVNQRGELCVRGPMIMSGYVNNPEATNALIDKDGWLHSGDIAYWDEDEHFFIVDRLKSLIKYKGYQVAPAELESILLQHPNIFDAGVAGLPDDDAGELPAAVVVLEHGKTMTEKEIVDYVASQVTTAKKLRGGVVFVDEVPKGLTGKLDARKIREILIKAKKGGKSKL
#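 Cell-free enzyme assay, 10nM P. pyralis luciferase, luciferin and ATP each at 10uM. Inhibition profiled over a 6-point titration, read as luminescence.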
# 3T3 cytotox: Cytotoxic Profiling in NIH 3T3 Cell Line of Diverse Libraries Using Quantitative High-Throughput Screening; NIH 3T3 viability, CellTiter-Glo ATP luminescence, 48-72 h; Potency, µM (series often up to 96.7 µM), for the others: at the highest dose activity change, negative = cytotoxicity, most hits filed as inhibitors; actives 4.3% (n = 94,000); also: nearly all actives have a fitted effect of over 55% in size
#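 Luminescent ATP readout (CellTiter-Glo, 10 min RT) after 48 or 72 hr compound exposure of NIH 3T3 cells seeded at 400 cells/well in 1536-well format; quantitative HTS.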
# hNpr1 antagonist: Natriuretic polypeptide receptor (hNpr1) antagonism - Primary qHTS; HEK293 hNpr1 GloSensor cGMP, ANP-stimulated luminescence; Potency, µM (titrated, usually from 46.3 µM), inactives show at the top dose activity change, negative = inhibition, hits mostly inhibitors; actives 1.6% (n = 76,000); Atrial natriuretic peptide receptor 1 (Homo sapiens), P16066; calls by dose curve; also: nearly all actives have a fitted effect of over 60% in size
#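 HEK293 cells stably expressing human Npr1 and cGMP GloSensor pGS-40F, loaded 2 h with 2% GloSensor reagent, given compound 30 min at room temperature. Luminescence read before and 20 min after 0.1 nM hNppA.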
# HEK cytotox: Cytotoxic Profiling in HEK 293 Cell Line of Diverse Libraries Using Quantitative High-Throughput Screening | Potency, µM (top dose mostly 115 µM), inactives show top-dose activity change, negative = cytotoxicity, most hits filed as inhibitors | HEK 293 viability, ATP luminescence (CellTiter-Glo), 48-72 h | actives 6.6% (n = 94,000); also: nearly all actives have a fitted effect of over 60% in size
#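 Pintool-delivered compounds were incubated with HEK 293 cells (250 cells/well) at 37 degree Celsius for 48 or 72 hr. ATP-dependent luminescence (CellTiter-Glo) then reported remaining viable cells.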
# * hit, by the source's call; i = inactive; ? = inconclusive; nt = no result given; [ ] = remark or other dose. The list is not random: actives were taken first. Their share in the collection is about 11%. Unless noted, calls follow the shape of the dose curve; as a rule, active = well fitted curve in the direction sought with a large enough effect; inconclusive = small, poorly fitted or top-dose-only effect, or another doubt; inactive = no such curve, though single readings can be large; an effect the other way counts as inactive or inconclusive. % is scaled to controls: 0 for no effect and ±100 for the full control effect; potency is read from the fitted curve at half-maximal effect.
SMILES,FLuc inh,3T3 cytotox,hNpr1 antagonist,HEK cytotox
COc1ccc(F)cc1-c1ccc(CN2CCCCC2C(=O)NC(C)CCc2ccccc2)cc1 (centres undefined),nt,?,nt,25µM*
CC(C)CC(=O)N1CCOCC12CCN(Cc1ccc(C(C)C)cc1)CC2,i,71µM*,2%[70.6 µM],100µM*
CCOC(=O)C1CCN(C(=O)c2cc(-c3cccnc3)nc3c2cnn3C)CC1,nt,-12%,nt,-7%
COc1ccccc1Nc1ccnc(N2CCC(NC(=O)c3ccc(Cl)nc3)CC2)n1,nt,-21%,nt,?
Cc1nc(-c2ccc(F)cc2)n(CC(=O)Nc2ccc(F)cc2)c(=O)c1CCO,i,?,-6%,?
CCN(C(=O)CN1C(=O)C(c2ccccc2)=NC12CCCCC2)c1cccc(C)c1,i,?,-6%,40µM*
CC(=O)N1CCC(C2CCN(C(=O)c3cc(C)n(C)n3)C2)CC1 (centres undefined),nt,2%,nt,-3%
CC(Oc1cccc(Cl)c1)C(=O)N1CCN(c2cc(-c3cccs3)[nH]n2)CC1 (centres undefined),i,?,?,35µM*
COc1ccnc(-c2nnc3ccc(N(C)CCN(C)C)nn23)c1,i,100µM*,1%[70.6 µM],2%[172 µM]
CCc1nc(-c2c3n(c(=O)n(CC(=O)Nc4c(C)cccc4CC)c2=O)CCCC3)no1,i,5%,1%,6%
O=C(c1ccc(F)cc1)N1Cc2[nH]cnc2C[C@H]1c1nc(-c2ccc3c(c2)OCO3)no1,32µM*,?,-18%[70.6 µM],?
CCOCC1(C)COc2ccc(C(=O)NCCc3ccccc3)cc2N1 (centres undefined),22µM*,?,-5%[70.6 µM],?
COc1ccc(Cl)cc1-c1ccc2c(c1)C(=O)N1CCN(C(=O)C3CCNCC3)C[C@@H]1C(=O)N2,i,i,-4%,-9%
CC(=O)N1CCC(CC(=O)NCC(=O)N2CCCCCCNC(=O)CC2c2ccccc2)CC1 (centres undefined),i,-8%,2%,-24%
CCc1nnc([C@@H]2CC(F)(F)CN2Cc2cccn2C)o1,i,-13%,2%,?
CC(=O)Nc1ccc(CN2CC(Oc3ccc(F)c(C)c3)C2)cc1,i,?,-3%[70.6 µM],?
O=c1ncn(CC2CC2)c2ccc(-c3ccc(F)cc3F)nc12,i,100µM*,0%[70.6 µM],-42%[172 µM]
Cc1cnc(C2CCC2)n1CC1CCN(C(=O)c2cccc(C#N)c2)C1 (centres undefined),nt,-21%,nt,-8%
O=C(c1ccccc1Cl)N1CCCC(C(=O)N2CCC(c3nc4ncccc4[nH]3)C2)C1 (centres undefined),nt,-22%,nt,i
CCCC(O)CN1CCC(=O)N(CC)Cc2ccccc21 (centres undefined),nt,-22%,nt,?
O=C1NCCCCCCN(S(=O)(=O)c2ccc3c(c2)CCC3)[C@H]2CCC[C@@H]12,i,?,-2%,?
COCCNC(=O)c1ccc(CC2CCN(C(=O)Cc3ccccc3)CC2)cc1,i,-19%,-2%,-29%
O=c1[nH]c(N2CCOCC2)nc2c1CCN(Cc1ccccc1Cl)CC2,i,-7%,8%,-3%
CCCC(=O)N1CCC(Oc2cnc3c(ccn3-c3cncnc3)c2)CC1,i,10µM*,4%[70.6 µM],?
CN1C[C@@H](NC(=O)CC(C)(C)CC(=O)O)C[C@H]1c1nc(-c2ccc3c(c2)OCO3)no1,50µM*,-1%[174 µM],4%[70.6 µM],2%[172 µM]
SMILES,FLuc inh,3T3 cytotox,hNpr1 antagonist,HEK cytotox
CCc1nc2c(c(-c3ccc(Cl)cc3)n1)CCN(Cc1ccc(OC)cc1)CC2,i,?,2%,?
O=C(Nc1ccccc1)N1CCc2nn(Cc3ccccc3)c(=O)n2CC1,nt,-21%,nt,-9%
FC(F)(F)c1ccc2c(c1)nc1n2[C@@H](CNCc2c[nH]c3ccccc23)COC1,i,?,-17%[70.6 µM],89µM*
O=C1Nc2ccc(-c3cccc(C(F)(F)F)c3)cc2C(=O)N2CCN(C(=O)c3ccccc3)C[C@H]12,?,?,?,20µM*
Cc1ccc(-c2nc(C(=O)NCc3ccco3)no2)cc1,16µM*,-15%,2%,11%
Cc1nn2c(c1-c1ccccc1Oc1ccccc1)N(Cc1ccc(OCC(=O)O)cc1)CCC2,i,?,-4%,i
Cc1ccc2nc([C@H]3CCN(Cc4ccc(S(C)(=O)=O)cc4)C3)[nH]c2c1,i,-26%[174 µM],-17%[70.6 µM],79µM*
COc1ccc(CC(=O)Nc2ccc3n(c2=O)C[C@H]2C[C@@H]3CN(C(=O)c3ccc4ccccc4c3)C2)cc1,i,?,-12%,-28%
O=C(CN1C(=O)NC(c2ccc(Cl)cc2)C2=C1COC2=O)NCc1ccccc1Cl (centres undefined),i,?,-21%,35µM*
CN(c1ccccc1)c1ccc2nnc(-c3ccccn3)n2n1,?,?,2%[70.6 µM],?
COC(=O)[C@@H]1Cc2c([nH]c3ccccc23)[C@H]2C[C@@H](NCCNC(C)=O)C[C@@H](c3ccc(-c4ccccc4)cc3)N21,i,?,1%,40µM*
Cc1ccc(NC(=O)c2ccc3c(c2)N(S(C)(=O)=O)CC3)cc1,1.3µM*,-19%,?,?
O=C(NCc1ccccc1)c1nc2sccn2c1-c1ccncc1,nt,?,nt,112µM*
CC#CCn1cc2c3c(cccc31)[C@H](CC(C)C)N[C@H](C(=O)N1CCN(CCO)CC1)C2,i,?,-3%[70.6 µM],?
O=C(Nc1cccc2ccccc12)O[C@@H]1CO[C@H]2[C@@H]1OC[C@@H]2NCC1CCCCC1,i,?,-22%[70.6 µM],45µM*
O=C(NCC(=O)N1CCOCC1)c1ccc(-c2cnc3ccccc3c2)cc1,nt,-12%,nt,?
OCC1(CN2CCCC2)CCN(Cc2c(Cl)cccc2Cl)CC1,i,?,2%,?
C=CCS(=O)(=O)N1CCCC(CCc2c(F)cccc2F)C1 (centres undefined),i,?,2%,?
Cc1ccc(C2Cn3nnc(C(=O)N4CCC(C(=O)NC(C)c5ccc(F)cc5)CC4)c3CO2)cc1 (centres undefined),35µM*,?,5%,?
CCC(=O)N1CCc2c(C(=O)Nc3cc(OC)cc(OC)c3)cccc21,i,i,-1%,-4%
O=C(NCCCN1CCCCC1)C1(CCO)CC12CCOCC2 (centres undefined),nt,-16%,nt,-15%
Cc1nc2n(c1C(=O)Nc1cccc(Cl)c1C)CCC(Nc1ccc(F)cc1)C2 (centres undefined),i,?,-1%[70.6 µM],89µM*
COc1cccc(CN2C[C@@H]3C[C@H]2C(=O)N(Cc2ccccc2)c2ccccc2O3)n1,i,?,-19%[70.6 µM],?
COc1cccc(CN2C[C@@H](CO)[C@H](c3ccncc3)C2)c1OC,i,-19%,3%,89µM*
